Data taken from ChEMBL document CHEMBL3988442, “University of Dundee, Small-Polar-MMV Screening Library” (2021).
Hit rate of the full screen: of about 48,000 compounds, about 13,000 (27%) showed an effect of 50% or more. This is one part of the list.

System: Wolbachia pipientis
Experiment: Anti-Wolbachia Cell-Based Screen
Assay type: functional
Design: scale not given: in the data most compounds retested in dose-response had high values
Settings: 5 µM

| Structure (SMILES) | Percent Effect [%] |
| --- | --- |
| CCN1CC(COc2ccccc2)Oc2ncccc2S1(=O)=O (stereo not drawn) | 122.7 |
| c1cc(CCN2CCN(c3ccc4nncn4n3)CC2)ccn1 | 116 |
| Cc1ccc(S(=O)(=O)NC[C@H]2OC[C@@H](NCc3cccs3)[C@@H]2O)cc1 | 7.979 |
| COc1ccc(C)cc1C(C)NC(=O)Cn1ccc(=O)n(C)c1=O (stereo not drawn) | 121.4 |
| CC(=O)N1CCCN(C(=O)NCCCc2cn[nH]c2C)CC1 | 5.241 |
| CS(=O)(=O)N1CCC2(CC1)CC(NCc1ccco1)c1ccccc12.O=C(O)C(F)(F)F (stereo not drawn) | 91.69 |
| CC(C)CN1CCC2(C=C(C(=O)N3CCCC3)c3ccccc32)CC1.O=C(O)C(F)(F)F | 13.87 |
| CCC(=O)N1CCC2(COCc3c(C)nc(NCc4ccco4)nc32)C1 (stereo not drawn) | 0.949 |
| Cc1nc(C)n(C2CCCN(C(=O)c3ccccc3C)C2)n1 (stereo not drawn) | 3.222 |
| Cc1nc2cc(OCc3nc(C(=O)NC(CO)CO)co3)ccc2s1 | -12.2 |
| COCc1csc(NC(=O)N2CCC(Cc3cnn(C)c3)C2)n1 (stereo not drawn) | 102.3 |
| O=C(CCn1ccccc1=O)N1CCN(Cc2cccc(Cl)c2)CC1 | -6.995 |
| CS(=O)(=O)c1cccc(S(=O)(=O)NC(=O)CC2CCCCC2)c1 | -9.509 |
| O=C(c1ncc[nH]1)N1CCC(n2cc(-c3cccc(Cl)c3)nn2)CC1 | -7.325 |
| OCCN1CCC(Cc2nccs2)CC1 | 98.4 |
| Cc1ncsc1-c1nnc(C2CCN(Cc3ccc(F)cc3)CC2)o1 | -4.23 |
| CN1CCN(C2CCN(c3cnc4ccccc4n3)CC2)C1=O | 19.91 |
| Cc1nc(C)c(C(=O)N2CCc3nnc(C4CCCN4C)n3CC2)s1 (stereo not drawn) | 98.46 |
| Cc1nnc(CCNC(=O)C2CC(=O)N(C(C)(C)C)C2)s1 (stereo not drawn) | -24.96 |
| Cc1ccc(S(C)(=O)=O)cc1C(=O)NS(C)(=O)=O | -9.422 |
| CC(C(N)=O)n1nc(-c2cccs2)cc(N)c1=O (stereo not drawn) | 54.84 |
| COc1nc2c(cc1C(=O)N1CC[C@H](CO)[C@@H](O)C1)CCC2 | 9.103 |
| O=C(O)C(F)(F)F.c1csc(CN2CCCn3cnc(COCC4CC4)c3C2)n1 | -1.239 |
| CC(C)c1cc(CNC(=O)NCc2cccc(N3CC=CC3)c2)on1 | 1.94 |
| COc1ccccc1C(=O)NC(C)CC(=O)O (stereo not drawn) | 5.398 |
| CC(C)C(=O)Nc1ccc2c(c1)ncn2CC(=O)NCCN(C)C | 87.82 |

| Structure (SMILES) | Percent Effect [%] |
| --- | --- |
| CN1CCC(c2nnc(CN3CCCC3)n2C2CC2)CC1 | 3.888 |
| O=C(O)CSc1nnc(-c2cn[nH]c2)n1-c1ccccc1C(F)(F)F | -22.33 |
| CCC(C)Oc1ccc(CNCCNC(C)=O)cc1Cl (stereo not drawn) | 110 |
| CCn1c(C(=O)N2CCN(C(=O)COC)CC2)cc2ccccc21 | -7.431 |
| Cc1ccc(C(=O)N2CCc3ncnc(C)c3CC2)cc1F | 4.805 |
| COc1c(CNC2CCc3c(Cl)cccc32)c(C)nn1C.Cl (stereo not drawn) | -6.251 |
| Cn1cnnc1SCc1cc2c(cc1Br)OCO2 | 98.1 |
| CCN(CC)CCCNc1nccc(-c2cn(C)nc2C)n1 | -2.773 |
| Cc1cnc(N2C[C@@H]3[C@@H](C2)OCC(=O)N3CC(C)C)nc1.O=C(O)C(F)(F)F | -17.14 |
| COC(=O)c1cccn1C1CCN(Cc2cccc(C(N)=O)c2)CC1 | 132.6 |
| CCc1csc(C2CCCN(C(=O)c3ccc(OC)nc3)C2)n1 (stereo not drawn) | 6.728 |
| O=C(Cc1ccccc1)NCCNCc1cccc(O)c1 | 87.97 |
| COc1cccc2c1OCC(C(=O)N1CCSCC1)C2 (stereo not drawn) | -0.8492 |
| Cc1cnn(CC2CCCN2C(=O)c2n[nH]c(=O)c3ccccc23)c1 (stereo not drawn) | 115 |
| CN(C)C1CCC2(CCN(Cc3cccnc3)CC2)c2ccccc21.O=C(O)C(F)(F)F.O=C(O)C(F)(F)F.O=C(O)C(F)(F)F (stereo not drawn) | 103.9 |
| Cc1nc(C(=O)N2CCCCC2c2ccc(CN(C)C)cc2)c(C)o1 (stereo not drawn) | -1.477 |
| NC(=O)c1ccc(S(=O)(=O)NC(=O)COc2ccc3c(c2)CCC3)cc1 | -8.361 |
| Cc1nc(O)cc(C2CCN(C(=O)c3ccsc3)CC2)n1 | -4.98 |
| NC(=O)C1CCCN1Cc1ccccc1NC(=O)Cc1cccs1 (stereo not drawn) | -13.98 |
| COc1c(C2CCCN2CC(=O)Nc2nc(C)cs2)c(C)nn1C (stereo not drawn) | -2.535 |
| Cc1nn2c(N3CCS(=O)(=O)CC3)cc(-c3ccccc3)nc2c1C | -7.306 |
| COCC1CN(C(=O)[C@H]2CCCO2)Cc2nnn(CC3CC3)c21 (stereo partly drawn) | -4.44 |
| CC1CN(C)CCN1C(=O)c1cnc2onc(CC(C)(C)C)c2c1 (stereo not drawn) | 4.024 |
| O=C(O)C(F)(F)F.O=C(c1ccc(F)cc1)N1C[C@@H]2CCN(c3cccnc3)C[C@@H]2C1 | 11.69 |
| Cc1noc([C@H]2C[C@@H]3CCN(c4nnc(C)s4)C[C@H]3O2)n1.O=C(O)C(F)(F)F | 107.3 |
| Cc1nc(CCN(C)C(=O)C2COc3ccccc3C2)no1 (stereo not drawn) | -0.4164 |

| Structure (SMILES) | Percent Effect [%] |
| --- | --- |
| Cc1nc(COCc2cnc3n2CCN(C(=O)C2CC2)C3C)cs1 (stereo not drawn) | -5.573 |
| O=c1c2cccnc2cnn1CC(O)c1ccc(Br)cc1 (stereo not drawn) | -15.17 |
| Cc1cnc(CC2COCCN(C(=O)c3cncs3)C2)cn1 (stereo not drawn) | 133.5 |
| CCOc1ccc(C(=O)N(Cc2cnn(C)c2)C(C)C)cc1OCC | 111.9 |
| O=C(CN1CC(n2cccn2)C1)NCCc1c[nH]c2ccccc12 | -3.25 |
| O=C(NCCOc1cccc(Cl)c1)C1CC(=O)N(CC2CC2)C1 (stereo not drawn) | -4.254 |
| Cc1ncncc1-c1ccnc(NC(C)C)n1 | 107.6 |
| COc1ccc(CN2CC(O)CN(C(=O)OCC(C)C)CC2=O)cc1 (stereo not drawn) | 126.2 |
| Cc1ccc(N2CC[C@H]3C[C@H](C(=O)NCc4ccco4)O[C@H]3C2)nn1.O=C(O)C(F)(F)F | 108.4 |
| Cc1cnc(N2CCc3cc(C(=O)O)c(N(C)C)nc3CC2)nc1.O=C(O)C(F)(F)F | 100.3 |
| CC(=O)N(Cc1ncc(C)o1)C1CCN(Cc2cc(C)on2)C1 (stereo not drawn) | 118.6 |
| CC(C)N1CCn2c(nc3cc(C(N)=O)ccc32)C1 | 42.97 |
| CCN(Cc1cnn(C)c1)C(=O)c1cc2ccccc2c(=O)[nH]1 | 2.375 |
| Cc1ccc(Nc2ncnc3c2CCN(CC2CCOC2)CC3)cc1.O=C(O)C(F)(F)F (stereo not drawn) | -7.327 |
| COCCN(C(=O)c1ccoc1C)c1ccc(C#N)cc1 | -4.794 |
| NC(=O)NCC1CCCCN1C(=O)c1cccc(C(F)(F)F)c1 (stereo not drawn) | 3.602 |
| CCC1=N[C@@]2(CC[C@@H]3CN(Cc4ccccc4C)C[C@@H]32)C(=O)N1.O=C(O)C(F)(F)F | -9.167 |
| N#CCSCCCN1CCCC(C(=O)N2CCCCCC2)C1 (stereo not drawn) | 8.122 |
| CCCn1nc(C)c2c1NC(=O)CC2c1ccc(CN2CCCC2)s1 (stereo not drawn) | 1.67 |
| CS(=O)(=O)NC1CCCN(C(=O)NCc2cc[nH]n2)C1 (stereo not drawn) | -1.074 |
| Cc1cc(N2CCN(Cc3ccccc3)CC(O)C2)cc(C)n1 (stereo not drawn) | -18.63 |
| CCc1nnc2n1CCN(Cc1ccc(C(=O)N3CCCC3)cc1)C2 | 0.2623 |
| Fc1ccc(CC2CCN(Cc3cscn3)CC2)cc1 | 6.196 |
| O=C1NC2(CCN(Cc3ccccc3Cl)CC2)CC1c1ccccc1 (stereo not drawn) | 14.18 |
| Cc1cc(N(C)Cc2cc(C)on2)n2nc(C)c(C)c2n1 | -5.11 |
| O=S(=O)(Nc1ccc2c(c1)OCCO2)N1CCCCC1 | 85.12 |

| Structure (SMILES) | Percent Effect [%] |
| --- | --- |
| COc1ccc(C)cc1C(=O)N1C[C@@H](CN(C)CCO)[C@@H](CO)C1 | -25.29 |
| O=C(NC[C@H]1OC[C@@H](NC2CCC(F)(F)CC2)[C@@H]1O)c1ccccc1 | -10.21 |
| NS(=O)(=O)N1CCC(C(=O)Nc2cccc(OC(F)F)c2)CC1 | 23.74 |
| COc1nn(C)c2c1CCCN(S(=O)(=O)c1cccs1)C2 | 2.697 |
| Cn1ccnc1C1(O)CCCN(Cc2ccncc2)CC1 (stereo not drawn) | 94.34 |
| CC1CCN(CCNC(=O)c2ccccc2N2CCOCC2)CC1 | -0.8532 |
| O=C(c1ccc(-n2cccn2)nc1)N1CCCN(c2cccnn2)CC1 | 2.596 |
| Cl.NC(C(=O)N1CCSc2ccccc2C1)c1ccccc1 (stereo not drawn) | 93.09 |
| CC(C)Cc1cc(CC2(NCc3ccco3)COC2)no1 | -14.13 |
| O=C(CCn1cccn1)N1CCN(CC(F)F)CC1 | 6.604 |
| CN(Cc1ccco1)C1CCC12CCN(C(=O)N1CCCC1)CC2.O=C(O)C(F)(F)F (stereo not drawn) | -11.51 |
| O=C(c1ccc(Cl)cc1)N1CCCn2nnc(Cn3cccn3)c2C1 | 10.27 |
| CC(NCc1cc2cc(F)ccc2o1)c1nnc2n1CCCC2 (stereo not drawn) | -7.412 |
| Cc1cc(NCCc2nc(C)cs2)nc(-c2cccnc2)n1 | 101.8 |
| CC(NC1CCN(C(=O)C2CCCCC2)CC1)c1nccs1 (stereo not drawn) | -8.519 |
| COc1c(F)cc(-c2cccc3c2OC(CN)C3)cc1F (stereo not drawn) | 6.268 |
| Cc1cc(CNC(=O)NC(C)c2ccccc2)no1 (stereo not drawn) | -4.939 |
| O=C1CC[C@H]2CN(c3ncc(F)cn3)CC[C@H]2N1CCc1c[nH]cn1 | -5.494 |
| CCN1C[C@H]2CCN(c3ncccn3)CC[C@H]2S1(=O)=O | 3.931 |
| CC(C)CN1CC(O)CN(C(=O)c2cccc(C(F)(F)F)c2)CC1=O (stereo not drawn) | 93.47 |
| CCC(=O)N1CCN(C(=O)NC2CCc3ccccc3C2)CC1 (stereo not drawn) | -5.895 |
| Cc1nc(CN2CCCN(C(=O)c3c(C)noc3C)CC2)cs1 | 14.06 |
| CNC(=O)COC1COC2(CCN(Cc3ccncc3F)CC2)C1.O=C(O)C(F)(F)F (stereo not drawn) | 109.2 |
| O=C1COc2ccc(C(=O)NS(=O)(=O)c3ccc(F)cc3F)cc2N1 | 1.32 |
| Cc1noc(C)c1S(=O)(=O)NCC(C)(O)c1ccc2c(c1)OCO2 (stereo not drawn) | 22.76 |
